# Assay results from the supplement of paper PMC6555819.
# Tests used:
# Test in all cases: PBM binding z-score (relative to random genomic background probes); higher = stronger binding; sequences stand for … in GC…GCGATTGACAGCGTAGAATGAAGG
# [1] = tested on: PPARg:RXRa DBDmut IVT, anti-RXR (DBD mutation: RXRa K156A/R161A, NR concentration 270 nM, RXRa partner concentration 90 nM)
# Outline: (§1)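 Ligand-free nuclear receptor dimers were bound for 1 h to custom Agilent 4×180K protein-binding microarrays. Detection used antibodies against each partner (one per run). Binding z-scores rest on regression-normalized fluorescence, with random background probes as the reference.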
# [2] = tested on: PPARg:RXRa IVT, anti-PPARg (NR concentration 270 nM, RXRa partner concentration 90 nM)
# Outline: as §1
# [3] = tested on: PPARg DBDmut:RXRa IVT, anti-PPARg (DBD mutation: PPARg1 K132A/R137A, NR concentration 270 nM, RXRa partner concentration 90 nM)
# Outline: as §1
# [4] = tested on: PPARg DBDmut IVT, anti-PPARg (DBD mutation: PPARg1 K132A/R137A, NR concentration 270 nM)
# Outline: as §1
# [5] = tested on: PPARg homodimer (NR concentration 180 nM)
# Outline: as §1
# [6] = tested on: PXR homodimer (NR concentration 270 nM)
# Outline: as §1
# [7] = tested on: RARa homodimer (NR concentration 270 nM)
# Outline: as §1
# [8] = tested on: RARb:RXRa (NR concentration 270 nM, RXRa partner concentration 90 nM)
# Outline: as §1
# [9] = tested on: RARb homodimer (NR concentration 270 nM)
# Outline: as §1
# [10] = tested on: RARg:RXRa (NR concentration 270 nM, RXRa partner concentration 90 nM)
# Outline: as §1
# [11] = tested on: RARg homodimer (NR concentration 270 nM)
# Outline: as §1
# [12] = tested on: RXRa DBDmut IVT, anti-RXR (DBD mutation: RXRa K156A/R161A, NR concentration 90 nM)
# Outline: as §1
# [13] = tested on: THRa:RXRa (NR concentration 90 nM, RXRa partner concentration 90 nM)
# Outline: as §1
# [14] = tested on: THRa homodimer (NR concentration 90 nM)
# Outline: as §1
# [15] = tested on: VDR homodimer (NR concentration 270 nM)
# Outline: as §1
# [16] = tested on: RARa:RXR (NR concentration 270 nM, RXRa partner concentration 90 nM)
# Outline: as §1
# [17] = tested on: RXRa homodimer (NR concentration 180 nM)
# Outline: as §1
# [18] = tested on: PXR:RXRa (NR concentration 270 nM, RXRa partner concentration 90 nM)
# Outline: as §1
# [19] = tested on: VDR:RXRa (NR concentration 270 nM, RXRa partner concentration 90 nM)
# Outline: as §1
Sequence,PBM binding z-score [1],PBM binding z-score [2],PBM binding z-score [3],PBM binding z-score [4],PBM binding z-score [5],PBM binding z-score [6],PBM binding z-score [7],PBM binding z-score [8],PBM binding z-score [9],PBM binding z-score [10],PBM binding z-score [11],PBM binding z-score [12],PBM binding z-score [13],PBM binding z-score [14],PBM binding z-score [15],PBM binding z-score [16],PBM binding z-score [17],PBM binding z-score [18],PBM binding z-score [19]
CAAACTAGGTCACAGAGGTCAAAGTTCGTGCGTA,8.27,8.9,4.88,5.18,6.43,12.2,3.28,5.29,5.64,7.52,7.81,3.36,4.93,3.18,7.28,,,,
TTACCAAGGTCAGCTGAGGTCGTTGATCCAACTC,2.24,3.75,0.41,0.114,1.8,3.87,0.314,5.06,4.61,5.52,6.14,2.79,,3.51,4.14,4.4,4.69,,
ACTAGTGGGTCAGCTGAGGTCACACACAATTCGG,6.51,6.96,1.71,0.986,4.18,1.68,1.85,4.45,5.07,5.77,6.44,1.74,,4.71,4.55,5.69,5.48,,
CGAACTAGATCAAAGGACAGTGAAAGGCGACGTA,1.68,1.44,,-0.617,0.388,-0.201,0.383,0.915,0.779,0.0763,0.823,-0.208,0.0238,-0.506,0.0452,-0.579,-0.0824,-0.456,-0.333
CGAACTAGGTCACCAGGACAGTGAAGAGGTTGGA,8.47,8.79,,4.55,2.24,0.0754,0.232,4.14,3.32,4.52,5.42,1.45,3.28,1.95,0.49,2.76,3.39,1.37,1.93
CGAACTAGGTCACCAGGACAGAGAAGAGGTTGGA,8.29,8.26,,0.828,2.46,0.0837,0.391,4.22,3.46,4.58,5.47,1.79,3.37,1.89,0.617,2.56,3.97,1.55,2.04
ATGTGTAGGTTAGGGTCATTCAGAAAGTAGGGAA,2.92,3.98,,1.73,3.73,3.2,2.44,3.87,3.9,4.4,3.74,2.52,4.17,3.9,4.18,5.25,5.52,4.68,4.65
CGAACTAGGTCACCAGGACCGTGAAGAGGTTGGA,8.24,8.31,,0.567,1.94,-0.498,-0.00105,4.08,3.25,4.44,5.18,1.08,2.89,1.07,0.39,2.08,3.5,1.19,2.4
CGAACTAGCTCACCAGGACAGTGAAGAGGTTGGA,0.166,-0.411,,0.212,-0.0125,-0.202,-0.478,-0.409,0.0882,-0.448,-0.336,0.0205,0.96,0.613,-0.481,-0.594,-0.153,-0.706,-0.616
CCGACGGGGGCAGAAAGGTTACCATACCATCCGG,0.901,2.55,3.18,2.71,2.43,2.06,0.566,,3.29,4.2,3.58,1.16,2.99,0.6,2.21,3.91,3.31,,4.49
ATATGCAGGTTAGGGTCATTCAGAAAGTAGGGAA,2.72,3.16,,1.24,2.85,1.51,1.16,3.4,3.2,4,3.17,2.15,3.89,2.86,3.64,4.9,5.23,4.28,4.26
CGAACTAGGTGAAAGGACAGTGAAAGGCGACGTA,7.36,7.28,,1.83,1.93,-0.114,-0.695,1.54,1.15,0.833,1.07,-0.365,0.672,-0.413,-0.349,-0.0573,0.373,-0.398,-0.353
CGAACTAGGTCACCAGGACAGTGAGGAGGTTGGA,8.37,8.24,,-0.39,1.56,-0.539,0.16,4.16,3.41,4.5,5.36,1.05,3.34,1.7,0.667,1.93,3.49,0.988,1.83
ATATGTAGGTTAGGGTCATCCAGAAAGTAGGGAA,6.49,6.96,,3.77,6.33,1.88,2.64,3.55,3.38,4.31,3.5,2.19,4.15,3.73,3.58,5.12,5.6,4.46,4.46
CGAACTAGGTCACGAGGACAGTGAAGAGGTTGGA,8.67,8.88,,1.07,2.21,0.184,0.4,4.39,3.75,4.91,5.66,1.48,3.84,2.61,0.957,3.07,3.85,1.87,2.75
CGAACAAGGTCAAAGGACAGTGAAAGGCGACGTA,3.85,5.39,,1.79,2.54,0.956,0.893,4.98,3.95,5.92,5.92,3.59,3.57,1.54,2.26,4.62,5.76,4,3.93
TCTCGGAGGTCACGAAGGTCAGAGCTTTCCAGAG,4.48,6.17,0.14,-0.128,4.35,9.02,1.11,,5.66,,8.12,3.05,4.64,2.29,5.14,6.63,,,
CGAACTAGGTCAAAGGACAGTGACAGGCGACGTA,8.32,8.4,,1.51,1.78,0.0588,0.339,4.01,3.39,4.39,5.1,1.78,2.69,0.589,0.435,2.47,3.89,1.3,1.47
ATATGAAGGTTAGGGTCATTCAGAAAGTAGGGAA,1.38,2.78,,1.79,3.99,2.32,2.29,3.66,3.58,4.37,3.36,2.29,4,3.15,4.12,5.28,5.38,4.59,4.6
CGTCCAAGGTCAAAGGTCACTGAAGAGATGACGG,4.24,6.37,2.37,1.21,2.49,2.15,3.47,5.96,5.74,,8.6,4.13,4.9,3.25,4.21,9,10.1,,
CGAGCTAGGTCACCAGGACAGTGAAGAGGTTGGA,3.94,4.43,,-1.08,1.48,-0.379,0.327,4.16,3.31,4.21,5.39,1.24,3.18,1.65,0.493,2.36,2.97,1.35,1.63
CGAACTCGGTCAAAGGACAGTGAAAGGCGACGTA,2.71,3.18,,-0.87,0.102,-0.567,-0.278,2.56,1.9,2.15,2.76,0.447,0.713,-0.276,-0.121,0.43,0.907,-0.0185,0.208
CGTCCAAGGTCAATGCGAGGTCAGTGAAAGCATT,3.2,4.05,0.262,-0.0151,6.13,4.68,1.33,5.4,5.27,,6.95,3.59,,4.23,4.73,,6.15,,
CGAACTTGGTCACCAGGACAGTGAAGAGGTTGGA,1.74,2.17,,-0.841,0.157,-0.183,-0.448,1.38,1.06,0.959,1.47,-0.0208,1.63,0.644,-0.0725,0.344,0.727,-0.0595,0.809
ATACCAAGGTCATCGTGAGGTCGTTGATACTAAC,2.34,4.3,2.33,1.42,4.01,5.81,1.56,5.36,4.72,,6.27,3.76,,3.91,5.41,6,6.49,,
CGAACTAGGTTACCAGGACAGTGAAGAGGTTGGA,6.94,6.73,,2.08,0.829,-0.211,-0.114,1.13,1.01,0.707,1.05,0.48,1.62,0.878,0.0565,0.296,0.367,-0.124,-0.164
ATATGTAGGTTACATGCGGGTCATTCAGGCTATG,7.67,7.33,2.78,2.03,1.57,1.11,0.618,2.01,2.51,,2.18,0.745,2.85,0.633,2.05,3.24,3.16,,
